23 compounds from PubChem BioAssay (NCATS) can be followed below.

Assay [1] is described as follows: qHTS Assay for Identifying Gametocytocidal Compounds (AID 743244).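 Also: actives lower the fluorescent signal which means gametocytes are killed.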 Conditions: P. falciparum 3D7 stage III-V gametocytes, alamarBlue, 72 h; max response: hits give low values. The method, boiled down:
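Fluorescence at Ex 525/Em 598 nm, recorded 24 h after alamarBlue addition, reports residual metabolic activity of 3D7 gametocytes (stages III–V) following 72 h compound exposure at 37 °C, 5% CO2.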
In general terms: qHTS replaces the single test concentration by a dilution series.

Assay [2] can be described thus: qHTS assay to identify small molecule inhibitors of chordoma cells - UCH-1 (AID 1259355). Also: nearly all actives have a fitted effect of over 55% in size. The method, boiled down:
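Seed 800 cells per well; incubate overnight at 37 C, 5% CO2. Add test compounds (15 concentrations), then the auranofin–topoisomerase-agent combination. Incubate 48hr, add CellTiter-Glo, wait 30min, read luminescence.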

Assay [3] in a line: qHTS assay to identify small molecule inhibitors of chordoma cells - UCH-2 (AID 1259356). Also: series mostly up to about 46 µM.
Assay [4] in a line: P-glycoprotein substrates identified in KB-8-5-11 adenocarcinoma cell line, qHTS therapeutic library screen (AID 1346987). Also: nearly all actives have a fitted effect of over 65% in size. Also: potency is read from the fitted curve at half-maximal effect. Conditions: outcome: dose series up to 44.5 µM unless noted. The method, boiled down:
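Steps: plate 500 KB-8-5-11 cells/well in DMEM + 10% FCS (colchicine removed); pin compounds in dose-response; incubate 72 h, 37 degree C, 5% CO2; add CellTiter-Glo, 5 min; read luminescence.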

Values joined by “and” are separate entries in the source; they are usually repeats but may differ in a detail not shown here. Equal values may be shown once. Results filed as inconclusive are left out. Unmarked numbers belong to inactive results. Active and inactive are the calls of the source. Calls follow the shape of the dose curve; as a rule, active = well fitted curve in the direction sought with a large enough effect; inconclusive = small, poorly fitted or top-dose-only effect, or another doubt; inactive = no such curve, though single readings can be large; an effect the other way counts as inactive or inconclusive. Where a SMILES comes first, the peptide text is derived from it. Bridges are numbered along the chain shown (N, C = ends). [ ]: non-standard residue; d: D form. The star is where a group is joined. X1 = CC[C@@H](C)[C@@H](N)C1=N[C@H](C(=O)*)CS1; d(aIle) = CC[C@H](C)[C@@H](N)C(=O)O; dOrn = NCCC[C@@H](N)C(=O)O
% is scaled to controls: 0 for no effect and ±100 for the full control effect.

With `CC(O)[C@H]1CC[C@H]2[C@@H]3CC[C@@H]4C[C@@H](O)CC[C@]4(C)[C@H]3CC[C@]12C` (some centres not stated), the max response in assay [1] is 4.2%. Besides, the Potency result in assay [2] and in assay [3] was “inactive” each time. Moreover, in assay [4], the Potency was 6.51 µM (active).

In the case of `Nc1ncnc2c1ncn2CCOCP(=O)(O)O`, the max response in assay [1] is -0.768%. The Potency entry in assay [2], in assay [3] and in assay [4] was “inactive” throughout.

Take `CCOC(=O)c1cc(-c2ccccc2)nc2ccc(C)cc12`: the max response in assay [1] was -3.36%. Besides, the Potency result in assay [2], in assay [3] and in assay [4] was “inactive” each time.

In the case of `Cc1cccc(Nc2ncccc2C(=O)O)c1C`, the max response in assay [1] is 39.6%. In addition, the Potency result in assay [2], in assay [3] and in assay [4] was “inactive” in each case.

Regarding `CN1c2c(nc(N)[nH]c2=O)NCC1CNc1ccc(C(=O)NC(CCC(=O)O)C(=O)O)cc1` (configuration not stated), the max response in assay [1] is 15.5%. Further, the Potency result in assay [2], in assay [3] and in assay [4] was “inactive” in each case.

As for `O=P(O)(O)OP(=O)(O)OP(=O)(O)O`, the max response in assay [1] was 1.26%. Also, the Potency result in assay [2], in assay [3] and in assay [4] was “inactive” throughout.

For `NC[C@H]1O[C@H](O[C@H]2[C@H](O)[C@@H](O[C@H]3O[C@H](CO)[C@@H](O)[C@H](N)[C@H]3O)[C@H](N)C[C@@H]2N)[C@H](N)C[C@@H]1O`, in assay [1], the max response is -3.45%. In addition, the Potency result in assay [2], in assay [3] and in assay [4] was “inactive” throughout.

On to `CCC[C@@H]1C[C@@H](C(=O)N[C@@H]([C@H]2O[C@H](SC)[C@H](O)[C@@H](O)[C@H]2O)[C@H](C)Cl)N(C)C1`, for which, in assay [1], the max response was -8.48%. Also, the Potency entry in assay [2], in assay [3] and in assay [4] was “inactive” each time.

In the case of `CC(C)(C)NCC(O)c1ccc(O)c(CO)n1` (configuration not stated), the max response in assay [1] is 6.55%. Further, the Potency entry in assay [2], in assay [3] and in assay [4] was “inactive” each time.

For `C=O`, the max response in assay [1] is 20.4%. In addition, the Potency entry in assay [2], in assay [3] and in assay [4] was “inactive” throughout.

With `CCc1cn([C@H]2C[C@H](O)[C@@H](CO)O2)c(=O)[nH]c1=O`, the max response in assay [1] was 16.3%. Further, the Potency entry in assay [2], in assay [3] and in assay [4] was “inactive” throughout.

As for `CC[C@@H](C)[C@@H](N)C1=N[C@H](C(=O)N[C@@H](CC(C)C)C(=O)N[C@@H](CCC(=O)O)C(=O)N[C@@H](C(=O)N[C@@H]2CCCCNC(=O)[C@@H](CC(N)=O)NC(=O)[C@@H](CC(=O)O)NC(=O)[C@@H](Cc3cnc[nH]3)NC(=O)[C@@H](Cc3ccccc3)NC(=O)[C@@H]([C@H](C)CC)NC(=O)[C@@H](CCCN)NC2=O)[C@@H](C)CC)CS1` (X1-LE[d(aIle)][dK][dOrn][dI][dF][dH][dD][dN]; lactam 4-C), in assay [1], the max response was 17.8% and -1.65%. For the same compound, the Potency result in assay [2], in assay [3] and in assay [4] was “inactive” throughout.

In the case of `COc1cc2c(cc1OC)[C@@H](c1ccccc1)CN(C)CC2`, the max response in assay [1] was -3.71%. In addition, the Potency result in assay [2], in assay [3] and in assay [4] was “inactive” each time.

Turning to `Cc1cc(C)c(NC(=O)C[C@H](CC(=O)O)c2cccc3ccccc23)c(C(=O)N2CCC3(CCCC3)CC2)c1`, in assay [1], the max response was -8.09%. For the same compound, the activity, negative = inhibition in assay [2] was -1.62% [at 1.88 µM]. Besides, the Potency entry in assay [3] and in assay [4] was “inactive” throughout.

On to `COc1ccc(C(=O)c2ccc(C)cc2)c(O)c1`, for which, in assay [1], the max response is -6.86%. The Potency entry in assay [2], in assay [3] and in assay [4] was “inactive” each time.

With `CC(=O)NCCCS(=O)(=O)O`, in assay [1], the max response is 7.56%. In addition, the Potency result in assay [2], in assay [3] and in assay [4] was “inactive” throughout.

With `CC1CCCCN1CCCOC(=O)c1ccccc1` (configuration not stated), the max response in assay [1] was 6.88%. Moreover, the Potency result in assay [2], in assay [3] and in assay [4] was “inactive” in each case.

On to `Nc1nc(/C(=C/CC(=O)O)C(=O)N[C@@H]2C(=O)N3C(C(=O)O)=CCS[C@H]23)cs1`, for which the max response in assay [1] is -2.9%. Besides, the Potency entry in assay [2], in assay [3] and in assay [4] was “inactive” in each case.

Take `CCN1C(=O)NC(c2ccccc2)C1=O` (configuration not stated): in assay [1], the max response is 13.2%. The Potency entry in assay [2], in assay [3] and in assay [4] was “inactive” in each case.

With `CC(/C=C/C=C(\C)C(=O)O[C@@H]1O[C@H](CO[C@@H]2O[C@H](CO)[C@@H](O)[C@H](O)[C@H]2O)[C@@H](O)[C@H](O)[C@H]1O)=C\C=C\C=C(C)\C=C\C=C(/C)C(=O)O[C@@H]1O[C@H](CO[C@@H]2O[C@H](CO)[C@@H](O)[C@H](O)[C@H]2O)[C@@H](O)[C@H](O)[C@H]1O`, in assay [1], the max response is 5.1%. The Potency entry in assay [2], in assay [3] and in assay [4] was “inactive” in each case.

Regarding `CCOC(=O)Oc1c(OC)cc(C(=O)O[C@@H]2C[C@@H]3CN4CCc5c([nH]c6cc(OC)ccc56)[C@H]4C[C@@H]3[C@H](C(=O)OC)[C@H]2OC)cc1OC`, the max response in assay [1] was 3.15%. Moreover, the Potency result in assay [2], in assay [3] and in assay [4] was “inactive” in each case.

As for `C=CC1=C(C(=O)O)N2C(=O)[C@@H](NC(=O)/C(=N/OCC(=O)O)c3csc(N)n3)[C@H]2SC1` (stereo in doubt), in assay [1], the max response is -1.34%. The Potency entry in assay [2], in assay [3] and in assay [4] was “inactive” throughout.

With `CCCC(=O)O`, in assay [1], the max response was -0.429%. Further, the Potency entry in assay [2], in assay [3] and in assay [4] was “inactive” each time.
